About 83,000 compounds went through this panel and 20% of them were active in at least one assay; those are over-represented in the sample as a whole.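 A percent growth of 40 corresponds to 60% growth inhibition; 0 means no net growth; -100 means all cells died. Active threshold: below 10.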 Unmarked numbers belong to inactive results. The source made the active and inactive calls.

For this assay, the system named is A549/ATCC NSCLC. Description: NCI-60 one-dose screen, 48 h (100 = growth as untreated, 0 = no growth, -100 = all killed). To be noted: 10 µM unless noted. The method, then:
Growth inhibition of the A549/ATCC human Non-Small Cell Lung tumor cell line is measured as a screen for anti-cancer activity. Cells are grown in 96 well plates and exposed to the test compound for 48 hours. Compounds are tested at a single concentration, which is 10^-5 M for most compounds. The reported endpoint is percent growth (GI% or GIPRCNT), where numbers from 0 - 100% represent growth inhibition, and numbers from -100% - 0 represent cell death. For example, a value of 40 represents 60% growth inhibition. A value of 0 means no net growth occurred over the course of the experiment. A value of -40 indicates 40% of cells at the beginning of the experiment died by the end of the experiment. A value of -100 means all cells are dead at the end of the experiment.
NCI-60 Human Tumor Cell Lines Screen was performed using the standard one-dose NCI protocol, which is described in more detail at https://dtp.cancer.gov/discovery_development/nci-60/default.htm.
Compounds with GIPRCNT values below 10 were considered active. Activity score was based on GIPRCNT using the following formula: […]
Score is 0 for GIPRCNT values of 100 or above, 50 for GIPRCNT values of 0, and 100 for GIPRCNT values of -100.
As for `O=C1Nc2ccc(Cl)cc2/C1=C/c1ccc(OCc2ccc(F)cc2)cc1`, the growth was 91.1%.
For `CCOC(=O)C1=C(C)Nc2nc3ccccc3n2C1c1cccc(Br)c1` (stereo not given), the growth is 80.7%.
Regarding `O=C(NNc1nc2cc(F)c(F)cc2n2cccc12)c1ncccn1`, the growth was 21.1%.
For the molecule `CN1CCN(c2ccc3c(c2)nc(NNC(=O)c2ccncn2)c2cccn23)CC1`, the growth is 23.3%.
Next, `Oc1ccccc1/C=N/Nc1nc(N/N=C/c2ccccc2O)nc(N2CCOCC2)n1`: 13%; `CCCC(=O)NC(c1cccnc1)c1cc(C(C)=O)c2cccnc2c1O` (stereo not given): 18.9%.
To `COc1cc(/C=N/n2cnc3oc(-c4ccccc4)cc3c2=N)cc(CN2CCCCC2)c1O` belongs -68.8% (active).
On to `CCCCCCNC(=O)Oc1ccc(/C(=C(/C)c2ccc(OC)cc2)c2ccc(OCCN3CCCC3)cc2)cc1`, for which the growth was 73.3%.
Take `COc1ccc(C(=O)n2cc(C=O)c3ccccc32)cc1`: the growth was 98.6%.
As to `CCOC(=O)C1=C(C)N=C2Sc3ccccc3N2C1c1ccccc1` (stereo not given), the growth was 82.9%.
In the case of `Cc1ccc(NC(=O)c2cc(/C=C/C(=O)NO)cc(C(F)(F)F)c2)cc1Nc1nccc(-c2cccnc2)n1`, the growth was 61.2%.
As for `CN1CCN(Cc2ccc(NC(=O)c3cncc(C#Cc4cnc5ccc(NC6CCOCC6)nn45)c3)cc2C(F)(F)F)CC1`, the growth was -14.2% (active).
Turning to `CCN1C(=O)N(CC)C2SC(N/N=C/C=C/c3ccccc3OC)=NC21` (stereo not given), the growth is 27.1%.
As for `CN1CCN(c2ccc(C(=O)Nc3cccc(-c4cn(-c5ccc(S(N)(=O)=O)cc5)nn4)c3)cc2C(F)(F)F)CC1`, the growth is 91.5%.
Next, `O=C(Nc1cccc(-c2nc(-c3ccc(NC(=O)c4cccs4)cc3Cl)no2)c1)Nc1ccc(NC(=O)C2CC2)c(C(F)(F)F)c1`: -27.7% (active); `N#Cc1c(-c2ccccc2)cc(-c2c[nH]c3ccccc23)nc1-c1c[nH]c2ccccc12`: 98.7%.
To `Oc1ccc(CSc2nnc(-c3ccc(Br)cc3)n2-c2ccccc2)c2cccnc12` belongs 26.3%; to `O=C(COc1ccc(/C=C2\SC(=O)NC2=O)cc1)Nc1ccc(C(=O)/C=C/c2cc3ccccc3nc2Cl)cc1`, 78.6%; to `Cn1cc(-c2nn3cc(-c4cccnc4)nc3s2)c2cc(F)ccc21`, 94.4%.
To `COc1ccc2c(ccn2C(=O)N2c3ccccc3Sc3ccccc32)c1` belongs 43.8%.
For `Oc1ccc(CSc2nnc(-c3ccc(Cl)cc3)o2)c2cccnc12`, the growth is 19.6%.
Consider `CCC(CC)N1C(=O)/C(=c2\sc3n(c2=O)C2C(NN=3)N(CC)C(=O)N2CC)c2ccccc21` (stereo not given), for which the growth is 26%.
On to `Oc1ccccc1-c1nnc(SCc2ccc(O)c3ncccc23)n1-c1ccccc1`, for which the growth was 9.34% (active).
Next, `CS(=O)c1nccc(-c2c(-c3ccc(F)c(OCc4ccccc4)c3)nc3sccn23)n1` (stereo not given): 100%; `Cn1cc(-c2nn3c(=O)cc(-c4ccccc4)nc3s2)c2cc(F)ccc21`: 36.7%.
`COc1ccc2c(c1)c(-c1nnc(N)nc1-c1cn(C)c3ccccc13)cn2C`: the growth is 95.8%.
To `O=C(Cn1cc(CN2C(=O)c3ccc([N+](=O)[O-])cc3C2=O)nn1)Nc1ccc(F)cc1Cl` belongs 99.1%; to `C=CCn1c(SCC(=O)Nc2cccc(C(=O)/C=C/c3ccccc3)c2)nc2ccccc2c1=O`, 82.6%.
Regarding `CCNC(=NCCCN(C)C)N/C(N)=N/c1nc2ccccc2s1`, the growth was 89.8%.
For the molecule `O=C(COc1cccc2cccnc12)Nc1ccc(C(=O)/C=C/c2ccc(Cl)cc2)cc1`, the growth is 85.4%.
To `C=C1C(=O)O[C@@H]2C[C@@H](C)/C=C\C(=O)[C@](C)(OC(C)=O)C[C@H](OC(=O)/C(C)=C\C)[C@@H]12` belongs 72.9%; to `COc1cc(O)c2c(c1)/C=C/C[C@H](O)[C@H](O)C(=O)/C=C\C[C@H](C)OC2=O`, 58.6%; to `Nc1nc(-c2cccc([N+](=O)[O-])c2)c(N=Nc2cccc(Cl)c2)s1`, 48.7%.
Next, `CC(C)C[C@H]1C(=O)O[C@H](C(C)C)C(=O)N(C)[C@@H](C(C)C)C(=O)O[C@H](C(C)C)C(=O)N(C)[C@@H](C(C)C)C(=O)O[C@H](C(C)C)C(=O)N1C`: 12.6%; `Cc1cc(C(=O)Nc2ccc(SC#N)cc2)c(C)o1`: 82.4%; `Oc1ccccc1-c1nnc(SCc2ccc(O)c3ncccc23)o1`: 27.5%.
To `COc1cc(/C=N/n2cnc3oc(-c4ccccc4)cc3c2=N)cc(CN2CCN(C)CC2)c1O` belongs 94.3%; to `CCOC(=O)c1nn(-c2ccccc2)c(=O)c2c(N)c(C#N)c(-c3cccs3)cc12`, 87.2%; to `Cc1ccc(NC(=O)N[C@@H](Cc2cc(F)cc(F)c2)C(=O)NC2C(=O)N3CCC[C@H]3C(=O)N3CCCC[C@H]3C(=O)N[C@@H](C)C(=O)N3C[C@H](C)C[C@H]3C(=O)O[C@H]2C)c(F)c1` (stereo not given in full), 26.1%.
With `O=C(NCCCNc1cc(-c2cn(-c3ccccc3)nc2-c2cccc(O)c2)ccn1)Nc1cc(C(F)(F)F)cc(C(F)(F)F)c1`, the growth was 67.1%.

Source of the values: PubChem BioAssay (NCI).
